RE007 growth inh = qHTS Assay for Inhibitors of the HIV-1 protein Vpr; 0.21% of 360,000 active; AID 651644, 2012; Potency, µM (doses to about 92.2 µM), inactives show at the top dose activity change, negative = less growth, hits mostly inhibitors; S. pombe RE007 Vpr strain, BacTiter-Glo ATP luminescence, 24 h; active = well fitted falling curve with a large enough effect; inconclusive = small, poorly fitted or top-dose-only effect; inactive = no such curve, though single readings can be large or run the other way; note: potency is the fitted concentration of half-maximal effect; nearly all actives have a fitted effect of over 50% in size
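Fission yeast strain RE007, carrying one chromosomally integrated HIV-1 vpr copy, was seeded at OD 0.01 in PMG+AL medium with 23 nL pinned compound. After 24 h at 30 °C and 99% humidity, viability was read by BacTiter-Glo luminescence.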
FMDV inh = High Throughput Screening for Foot and Mouth Disease Virus Antivirals | FMDV antiviral cell-based qHTS | Potency, µM (highest dose often 57.9 µM), inactives show at the top dose activity change, negative = inhibition, actives largely listed as inhibitors | 1.2% of 410,000 active; calls by dose curve; tested in HEK293T cells; note: read-out not given here; potency is the fitted concentration of half-maximal effect; nearly all actives have a fitted effect of over 45% in size
FBPA Giardia inh = qHTS Assay for Inhibitors of Fructose-1,6-bisphosphate Aldolase from Giardia Lamblia. purified Giardia FBPA. Potency, µM (highest dose often 59.6 µM), for inactives: at the highest dose activity, negative = inhibition, hits mostly inhibitors. 0.71% of 290,000 active. AID 2451, 2010; note: potency is the fitted concentration of half-maximal effect; nearly all actives have a fitted effect of over 55% in size
Target sequence (A8B2U2 whole entry, looked up): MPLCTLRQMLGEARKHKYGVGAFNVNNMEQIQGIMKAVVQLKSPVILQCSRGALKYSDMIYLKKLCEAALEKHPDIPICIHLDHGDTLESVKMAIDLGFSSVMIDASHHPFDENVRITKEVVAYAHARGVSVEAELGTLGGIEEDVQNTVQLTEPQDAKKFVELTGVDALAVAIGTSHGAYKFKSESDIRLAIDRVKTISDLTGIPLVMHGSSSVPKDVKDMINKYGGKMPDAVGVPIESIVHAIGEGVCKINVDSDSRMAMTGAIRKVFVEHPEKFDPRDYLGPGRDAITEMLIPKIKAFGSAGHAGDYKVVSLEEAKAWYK
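Giardia FBPA (40 nM reagent) was preincubated 10 min at RT with compound (up to 57.5 uM final), then substrate plus GAPDH/TPI/NAD/arsenate coupling system with diaphorase/resazurin was added; resorufin fluorescence (525/598 nm) was read after 20 min.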
Sm TGR inh = qHTS Assay for the Inhibitors of Schistosoma Mansoni Peroxiredoxins; Potency, µM (top dose mostly 114 µM), for inactives: top-dose activity change, negative = inhibition, hits mostly inhibitors; AID 485364, 2010; purified TGR, DTNB reduction, TNB absorbance 405 nm; 3% of 360,000 active; Schistosoma mansoni thioredoxin glutathione reductase (TGR), Q962Y6; note: potency is the fitted concentration of half-maximal effect; nearly all actives have a fitted effect of over 60% in size
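TGR 20 nM + NADPH 100 uM (dispensed conc.), cpd preinc 15 min RT; start with NADPH (500 uM addition) then DTNB (15 mM addition). Kinetic TNB absorbance, 405 nm filter. Four-parameter Hill fit across titration.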
Tb PYK inh = qHTS of Trypanosoma Brucei Inhibitors; Potency, µM (doses to about 76.8 µM), for the others: top-dose activity, negative = inhibition, hits mostly inhibitors; 0.12% of 410,000 active; TbPYK enzyme, Kinase-Glo Plus ATP luminescence, 45 min; note: potency is the fitted concentration of half-maximal effect; nearly all actives have a fitted effect of over 50% in size
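T. brucei PYK with substrate was exposed to pin-transferred compounds across a concentration series, then started with 130 uM ADP (final). After 45 min at room temperature, Kinase-Glo Plus luminescence was read, normalized and curve-fitted.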
HCMV inh = qHTS Assay for inhibitors of the human cytomegalovirus (HCMV) | HFF cells, HCMV-luciferase reporter, 72 h; active compounds read low | activity change, negative = inhibition, % at 57.5 µM | 4.5% of 410,000 active | AID 1259415, 2018; in the data active = activity change below about -60%; inconclusive = no clear call, values can overlap the other calls; inactive = above about -39%
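Inhibition of viral replication was scored as loss of reporter luminescence in HFFs infected with HCMV-luciferase (MOI 1 PFU/cell) for 72 h; compounds tested at 2 doses, normalized to buffer and Salinomycin controls.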
An asterisk follows results filed as active; ? = inconclusive; . = not tested or not shown; [ ] = dose if it differs, or a comment. Hits are enriched below; roughly 7.7% of the tested compounds scored in any of these assays. Unless noted, calls come from the whole dose curve; as a rule, active = well fitted curve in the direction sought with a large enough effect; inconclusive = small, poorly fitted or top-dose-only effect, or another doubt; inactive = no such curve, though single readings can be large; an effect the other way counts as inactive or inconclusive. % is set by controls: 0 for no effect and ±100 for the full control effect.

SMILES | RE007 growth inh | FMDV inh | FBPA Giardia inh | Sm TGR inh | Tb PYK inh | HCMV inh
O=C(Nc1ccc(N2CCN(C(=O)c3ccccc3)CC2)c(Cl)c1)c1ccc(Br)o1 | -14.0% | -26.9% | -20.9% | -23.4% | 2.7% | -67.5*
CN1CCN(CCCNC(=O)c2ccc(/C=C3\Sc4ccccc4N(Cc4ccccc4F)C3=O)cc2)CC1 | 3.7% | 2.1% | 12.7% | 1.7% | -10.3% | -63.4*
O=S(=O)(O)NC1CCCCC1 | . | . | . | . | -7.4% | -1.2
O=C(NCc1ccc(F)cc1)[C@@H]1[C@@H](CO)[C@@H]2Cn3c(cccc3=O)[C@H]1N2CC1CCCC1 | . | . | . | . | . | -2.1
Cc1ccc(CNC(=O)c2cc(NS(=O)(=O)c3ccc(C)cc3)ccn2)cc1 | . | -1.7% | . | -25.1% | 2.6% | -7.4
FC(F)(F)c1cccc(N2CCN(C(=S)NCC3CCCO3)CC2)c1 (stereo not given) | 0.9% | ? | -2.0% | -1.8% | -2.8% | -65.0*
Cn1cccc1C(=O)Nc1nc(-c2ccccn2)cs1 | ? | -16.3% | ? | 0.2% | ? | -87.8*
S=C(NCCc1ccccc1)NN=C1CCCCCC1 | 35.7% | 53.6% | -8.2% | -0.9% | 0.3% | -92.4*
COc1cc2c(cc1[N+](=O)[O-])-c1ccccc1C2 | ? | 18.8% | . | . | -5.7% | -75.1*
O=C(Nc1ccccc1C(=O)Nc1nnc(C(F)(F)F)s1)c1ccccc1Cl | 8.1% | ? | -17.8% | 9.6% | -6.4% | -102.7*
O=C(CS(=O)(=O)c1cccc2nsnc12)Nc1ccccc1Cl | . | 19.1% | . | -2.0% | -2.5% | 4.2
COCc1c(C(=O)N2CCN(C3CCCC3)CC2)cnn1-c1ncc2c(n1)-c1ccccc1CCC2 | . | -7.7% | . | . | . | .
O=C(CN1CCCCCCC1)N/N=C/c1ccc([N+](=O)[O-])o1 | -5.5% | -9.5% | ? | 14.1µM* | -0.5% | ?
Cc1onc(-c2ccccc2Cl)c1C(=O)Nc1ccccc1 | -12.4% | ? | 0.5% | -6.7% | 4.3% | -8.9
COC(=O)[C@]12C[C@H](CC(=O)NCc3cccc4ccccc34)C(=O)N(CCc3ccc(OC)c(OC)c3)C1=C[C@H](C(C)(C)C)O[C@@H]2C | . | . | . | . | . | -11.3
Cc1cc(Cl)ccc1NC(=O)CCC(=O)N/N=C/c1cccnc1 | 4.6% | 6.3% | . | ? | -19.1% | -67.7*
Cc1ccc2c(c1)C(=O)C(=O)N2Cc1ccc(Br)cc1 | -22.0% | 0.0% | . | . | -11.5% | -76.3*
c1ccc(C[n+]2csc3ccccc32)cc1 | 7.5% | 26.2% | -10.5% | 4.47µM* | ? | 61.4
Cc1ccc(C)c(C(C)NC(=O)c2ccc(Br)o2)c1 (stereo not given) | 20.3% | -21.1% | -3.5% | 35.5µM* | -24.4% | -15.3
CCN1CCN(CCNC(=O)c2ccc3c(c2)N(Cc2ccc(F)cc2)C(=O)/C(=C/c2ccccc2)S3)CC1 | 4.8% | 6.2% | -1.4% | -4.7% | 2.3% | -80.9*
O=C(Nc1ccc(Oc2ccc3ccccc3c2)cc1)c1ccco1 | ? | 0.0% | -9.2% | 8.1% | 4.1% | -68.5*
CCOc1ccc(NC(=O)Cc2cccc3ccccc23)c([N+](=O)[O-])c1 | 19.1% | -14.7% | 0.7% | -0.8% | -3.4% | -73.5*
CCOC(=O)N1CCC(N2CCN(Cc3ccccc3)C(CCO)C2)CC1 (stereo not given) | -28.4% | 3.5% | 3.7% | 15.8µM* | -3.7% | -15.7
COc1cccc(-c2nc(CS(=O)(=O)CC(=O)N3CCN(c4ccccn4)CC3)c(C)o2)c1 | -1.4% | 0.0% | 4.1% | 50.1µM* | 3.4% | -16.2
COc1ccc(CNC(=O)Cn2ncc3c(=O)oc4ccccc4c32)c(OC)c1 | . | 0.0% | . | 1.8% | 4.7% | 10.7
SMILES | RE007 growth inh | FMDV inh | FBPA Giardia inh | Sm TGR inh | Tb PYK inh | HCMV inh
CN1CCN(C2Cc3ccccc3Sc3ccc(S)cc32)CC1 (stereo not given) | . | . | -0.5% | . | . | .
CCn1c(SCc2ccccc2)nnc1-c1nonc1NC(C)=O | . | ? | . | 1.9% | -4.2% | -5.1
COc1ccc(S(=O)(=O)N2CCC(C)CC2)cc1OC | -2.1% | 18.3% | -1.2% | -5.0% | 12.7% | 19.1
Cc1cccc(Nc2nc(OCC#N)nc(N(C)C)n2)c1 | 0.3% | 0.0% | -6.0% | 0.9% | 0.9% | 37.7
Cc1ccc2[nH]c(CSc3nnc(NC(=O)COc4ccccc4)s3)cc(=O)c2c1 | . | -24.9% | . | 4.5% | -5.8% | -18.7
COc1ccccc1C=NN1C(=O)CSC1=S | -6.7% | 9.9% | . | . | -0.1% | -0.9
COc1ccc2oc(-c3cccc(NC(=O)c4cc([N+](=O)[O-])ccc4N4CCOCC4)c3)nc2c1 | . | -12.2% | . | 2.9% | -2.3% | 11.0
Clc1ccccc1CN1CCc2nc(N3CCN(c4ncccn4)CC3)ncc2C1 | . | 31.6µM* | . | 7.7% | 4.0% | -29.3
COc1ccc(CCNc2oc(COc3ccccc3Cl)nc2C#N)cc1OC | -5.6% | 20µM* | -7.7% | -18.2% | 2.4% | 19.1
O=c1cc(-c2ccccc2)n2c(SCc3ccc([N+](=O)[O-])cc3)nnc2[nH]1 | . | 23.1% | . | -3.8% | 3.5% | -0.7
COc1ccc(CCN(Cc2ccccn2)C(=S)Nc2ccc(C)cc2)cc1OC | 15.2% | -19.0% | -4.3% | 17.3% | 2.6% | 73.7
O=C(NCc1ccccc1Cl)c1cc(-c2ccccc2)n[nH]1 | . | 49.4% | . | 4.0% | -2.5% | 12.6
Cc1ccc(N2C(=O)[C@@H]3C(c4cccnc4)=NO[C@@H]3C2=O)c(C)c1 | 8.6% | -7.7% | 3.7% | ? | -2.7% | 16.3
c1cnc2c(-c3nccc4c3[nH]c3ccccc34)cccc2c1 | . | -1.1% | 0.9% | . | . | .
Cc1ccccc1C(=O)N=c1ccn(-c2nc3ccccc3nc2NS(=O)(=O)c2ccc(F)cc2)cc1 | 2.0% | 0.6% | -5.9% | -1.3% | 1.5% | -60.6*
CC(Oc1ccccc1)C(=O)N1CCN(Cc2cc(=O)n3nc(-c4ccccc4Cl)sc3n2)CC1 (stereo not given) | . | 11.0% | . | 1.1% | -1.1% | -3.5

Screening data from PubChem.
